For part of these data: Entries with a potency or affinity are not part of this list.
How the values were obtained:
Parameters in all cases: scale not given: direction of the effect not stated beside the values
[1] = molecular target: Protein translocase subunit SecA (Escherichia coli (strain K12)) (UniProt P10408); assay: Assay to Identify E. coli SecA ATPase Inhibitors; assay type: functional; settings: 30 µM
[2] = molecular target: T1, Ubiquitin-activating enzyme e1, putative (Leishmania donovani (strain BPK282A1)) (UniProt E9BSI1); assay: Leishmania donovani Ubiquitin Activating Enzyme (LdE1); assay type: functional; settings: 30 µM
T1 sequence (whole entry): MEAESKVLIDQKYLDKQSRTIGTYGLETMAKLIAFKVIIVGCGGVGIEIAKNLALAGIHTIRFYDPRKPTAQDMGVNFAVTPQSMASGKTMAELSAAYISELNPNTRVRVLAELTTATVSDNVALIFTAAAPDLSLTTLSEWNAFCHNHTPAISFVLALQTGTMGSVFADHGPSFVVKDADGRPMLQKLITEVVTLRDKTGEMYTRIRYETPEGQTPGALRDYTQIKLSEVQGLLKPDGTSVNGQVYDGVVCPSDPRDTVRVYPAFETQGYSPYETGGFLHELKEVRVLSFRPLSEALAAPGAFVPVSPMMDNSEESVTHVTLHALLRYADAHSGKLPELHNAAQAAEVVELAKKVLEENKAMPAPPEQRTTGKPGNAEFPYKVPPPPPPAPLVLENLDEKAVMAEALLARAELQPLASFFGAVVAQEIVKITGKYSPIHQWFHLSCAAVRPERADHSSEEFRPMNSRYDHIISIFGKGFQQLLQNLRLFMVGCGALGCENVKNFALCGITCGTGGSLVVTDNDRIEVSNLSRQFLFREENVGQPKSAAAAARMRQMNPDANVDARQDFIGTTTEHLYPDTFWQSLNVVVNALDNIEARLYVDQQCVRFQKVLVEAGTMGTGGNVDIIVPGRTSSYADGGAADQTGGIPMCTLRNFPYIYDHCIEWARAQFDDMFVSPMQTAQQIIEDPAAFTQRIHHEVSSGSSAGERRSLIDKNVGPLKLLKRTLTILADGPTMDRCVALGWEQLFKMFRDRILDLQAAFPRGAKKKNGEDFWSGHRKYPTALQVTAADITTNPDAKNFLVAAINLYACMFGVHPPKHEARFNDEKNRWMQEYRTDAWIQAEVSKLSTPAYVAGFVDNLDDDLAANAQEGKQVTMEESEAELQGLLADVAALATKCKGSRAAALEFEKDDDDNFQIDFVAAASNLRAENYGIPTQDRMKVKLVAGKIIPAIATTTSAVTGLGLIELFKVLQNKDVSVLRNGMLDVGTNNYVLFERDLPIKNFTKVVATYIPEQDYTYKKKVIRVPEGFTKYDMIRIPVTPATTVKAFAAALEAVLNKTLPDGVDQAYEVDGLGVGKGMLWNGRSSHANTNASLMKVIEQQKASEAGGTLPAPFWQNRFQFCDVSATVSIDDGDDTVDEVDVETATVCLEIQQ

[3] = molecular target: AMP-activated protein kinase, AMPK (Homo sapiens) (UniProt P54646+O43741+P54619+Q9UGJ0+Q9Y478+Q13131+Q9UGI9); assay: AMP-dependent Kinase enzyme assay. An in vitro enzyme assay that detects ADP turnover that is directly proportional to AMPK activity. This uses naive AMPK that is activated during the assay with MK-8722; assay type: functional; settings: 30 µM
[4] = molecular target: Sialic acid-binding Ig-like lectin 9 (Homo sapiens) (UniProt Q9Y336); assay: Hs-Siglec9 ALPHAscreen SOP 20170721; settings: 10 µM
Trypanosoma cruzi = assay: Trypanosoma cruzi phosphomannomutase and mannose-1-phosphate guanylyltransferase assay; assay type: functional; settings: 10 µM
[5] = molecular target: T2, Arginase-2, mitochondrial (Homo sapiens) (UniProt P78540); assay: in vitro enzyme assay to detect the production of urea directly proportional to the activity of Arginase II; assay type: functional; settings: 33.3 µM; further: in the data most compounds retested in dose-response had high values
T2 sequence (whole entry): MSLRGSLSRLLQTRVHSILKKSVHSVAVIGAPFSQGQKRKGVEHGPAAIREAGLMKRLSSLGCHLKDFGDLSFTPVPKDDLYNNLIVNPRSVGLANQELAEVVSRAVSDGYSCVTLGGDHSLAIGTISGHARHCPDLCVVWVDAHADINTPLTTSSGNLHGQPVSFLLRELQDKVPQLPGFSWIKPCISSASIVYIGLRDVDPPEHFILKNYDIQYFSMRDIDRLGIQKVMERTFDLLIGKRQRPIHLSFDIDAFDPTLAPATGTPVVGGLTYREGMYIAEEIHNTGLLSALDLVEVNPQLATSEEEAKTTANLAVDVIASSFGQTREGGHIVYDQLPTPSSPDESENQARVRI

[6] = molecular target: T3, Proteasome subunit beta (Trypanosoma cruzi) (UniProt O96673); assay: Trypanosoma cruzi proteasome chymotrypsin-like activity (TcProtChymo) assay.; further: in the data most compounds retested in dose-response had high values; assay type: functional; settings: 9.37 µM
T3 sequence (whole entry): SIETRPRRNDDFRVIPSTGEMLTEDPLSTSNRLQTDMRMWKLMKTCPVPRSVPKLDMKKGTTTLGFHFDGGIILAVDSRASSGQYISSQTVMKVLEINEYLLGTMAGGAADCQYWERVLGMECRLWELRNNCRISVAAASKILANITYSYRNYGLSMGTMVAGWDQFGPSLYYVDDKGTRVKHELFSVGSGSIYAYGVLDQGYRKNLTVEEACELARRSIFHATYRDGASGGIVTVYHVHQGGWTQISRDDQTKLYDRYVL

Homo sapiens = species on record: Homo sapiens; assay: To identify inhibition of the IFN signalling (Jak-Stat) pathway via expression of an eGFP reporter gene under the control of an IFN-stimulated response element (ISRE) containing MxA promoter.; assay type: functional; settings: 30 µM
[7] = molecular target: T4, Tyrosyl-tRNA synthetase, putative (Trypanosoma cruzi (strain CL Brener)) (UniProt Q4DSP6); assay: Trypanosoma cruzi tyrosyl tRNA synthetase (TcYRS) _High Tyrosine SOP; assay type: functional; settings: 30 µM; further: in the data most compounds retested in dose-response had high values
T4 sequence (whole entry): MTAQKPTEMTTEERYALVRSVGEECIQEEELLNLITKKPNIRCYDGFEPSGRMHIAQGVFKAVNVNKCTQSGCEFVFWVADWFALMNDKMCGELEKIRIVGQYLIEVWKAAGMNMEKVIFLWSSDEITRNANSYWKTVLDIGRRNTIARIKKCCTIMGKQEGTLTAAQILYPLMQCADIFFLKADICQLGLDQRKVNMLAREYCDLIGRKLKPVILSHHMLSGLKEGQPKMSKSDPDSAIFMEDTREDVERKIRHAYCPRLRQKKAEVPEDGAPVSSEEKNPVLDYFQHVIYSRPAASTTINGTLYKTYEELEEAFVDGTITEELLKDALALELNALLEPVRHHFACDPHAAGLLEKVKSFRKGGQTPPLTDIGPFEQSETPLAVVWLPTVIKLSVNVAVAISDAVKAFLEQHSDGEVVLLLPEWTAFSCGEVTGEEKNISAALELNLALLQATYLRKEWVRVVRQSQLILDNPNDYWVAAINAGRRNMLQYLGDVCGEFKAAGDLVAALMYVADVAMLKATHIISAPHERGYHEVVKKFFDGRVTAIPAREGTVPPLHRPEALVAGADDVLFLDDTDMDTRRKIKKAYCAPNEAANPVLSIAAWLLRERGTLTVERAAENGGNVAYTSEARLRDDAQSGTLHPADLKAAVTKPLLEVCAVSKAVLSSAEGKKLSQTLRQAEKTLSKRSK

[8] = molecular target: T4, Tyrosyl-tRNA synthetase, putative (Trypanosoma cruzi (strain CL Brener)); assay: Trypanosoma cruzi tyrosyl tRNA synthetase (TcYRS) SOP; assay type: functional; settings: 30 µM
[9] = molecular target: Chromo domain-containing protein 1 (Saccharomyces cerevisiae (strain ATCC 204508 / S288c) (Baker's yeast)) (UniProt P32657); assay: ScCHD-1 Enzyme Inhibition Assay; assay type: functional; settings: 30 µM; further: in the data most compounds retested in dose-response had high values
Chain of Chromo domain-containing protein 1 (Saccharomyces cerevisiae (strain ATCC 204508 / S288c) (Baker's yeast)) (P32657 whole entry, the tested form may be a part): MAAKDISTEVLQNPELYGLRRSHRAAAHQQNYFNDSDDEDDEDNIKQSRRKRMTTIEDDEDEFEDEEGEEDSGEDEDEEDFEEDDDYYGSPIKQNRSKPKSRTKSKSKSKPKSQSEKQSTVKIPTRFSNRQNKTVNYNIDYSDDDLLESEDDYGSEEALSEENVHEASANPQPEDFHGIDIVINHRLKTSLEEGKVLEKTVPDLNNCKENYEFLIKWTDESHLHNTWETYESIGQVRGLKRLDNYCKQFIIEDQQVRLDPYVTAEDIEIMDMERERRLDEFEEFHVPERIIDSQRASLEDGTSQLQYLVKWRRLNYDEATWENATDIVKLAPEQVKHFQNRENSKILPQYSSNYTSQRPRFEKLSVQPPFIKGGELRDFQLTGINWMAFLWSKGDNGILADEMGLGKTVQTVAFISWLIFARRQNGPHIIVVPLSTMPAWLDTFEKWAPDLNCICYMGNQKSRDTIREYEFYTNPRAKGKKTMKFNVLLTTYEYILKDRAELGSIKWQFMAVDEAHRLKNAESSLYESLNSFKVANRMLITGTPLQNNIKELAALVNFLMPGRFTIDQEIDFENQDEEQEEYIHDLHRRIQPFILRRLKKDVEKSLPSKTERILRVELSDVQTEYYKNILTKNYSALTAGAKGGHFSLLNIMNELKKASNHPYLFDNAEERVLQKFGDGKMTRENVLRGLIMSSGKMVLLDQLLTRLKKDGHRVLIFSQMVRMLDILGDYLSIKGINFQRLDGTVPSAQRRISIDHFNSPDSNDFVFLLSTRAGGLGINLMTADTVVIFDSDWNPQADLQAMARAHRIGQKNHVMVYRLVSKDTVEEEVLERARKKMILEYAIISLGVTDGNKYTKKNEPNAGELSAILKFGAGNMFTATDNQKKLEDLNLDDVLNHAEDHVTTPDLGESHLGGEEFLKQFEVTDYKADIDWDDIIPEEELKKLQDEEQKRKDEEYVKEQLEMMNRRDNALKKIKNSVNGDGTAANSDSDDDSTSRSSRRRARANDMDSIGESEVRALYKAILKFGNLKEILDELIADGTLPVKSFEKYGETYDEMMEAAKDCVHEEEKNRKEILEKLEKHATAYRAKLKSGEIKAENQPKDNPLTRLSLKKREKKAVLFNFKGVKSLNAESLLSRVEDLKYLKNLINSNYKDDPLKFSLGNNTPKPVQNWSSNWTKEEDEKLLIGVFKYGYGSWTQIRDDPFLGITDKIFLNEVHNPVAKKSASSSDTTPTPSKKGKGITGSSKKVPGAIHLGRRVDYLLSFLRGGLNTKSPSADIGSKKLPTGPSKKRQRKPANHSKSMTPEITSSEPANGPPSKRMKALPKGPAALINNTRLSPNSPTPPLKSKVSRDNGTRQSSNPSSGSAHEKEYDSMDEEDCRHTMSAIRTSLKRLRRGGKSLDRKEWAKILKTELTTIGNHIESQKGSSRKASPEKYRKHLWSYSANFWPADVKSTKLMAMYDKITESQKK

Chain of Sialic acid-binding Ig-like lectin 9 (Homo sapiens) (Q9Y336 whole entry): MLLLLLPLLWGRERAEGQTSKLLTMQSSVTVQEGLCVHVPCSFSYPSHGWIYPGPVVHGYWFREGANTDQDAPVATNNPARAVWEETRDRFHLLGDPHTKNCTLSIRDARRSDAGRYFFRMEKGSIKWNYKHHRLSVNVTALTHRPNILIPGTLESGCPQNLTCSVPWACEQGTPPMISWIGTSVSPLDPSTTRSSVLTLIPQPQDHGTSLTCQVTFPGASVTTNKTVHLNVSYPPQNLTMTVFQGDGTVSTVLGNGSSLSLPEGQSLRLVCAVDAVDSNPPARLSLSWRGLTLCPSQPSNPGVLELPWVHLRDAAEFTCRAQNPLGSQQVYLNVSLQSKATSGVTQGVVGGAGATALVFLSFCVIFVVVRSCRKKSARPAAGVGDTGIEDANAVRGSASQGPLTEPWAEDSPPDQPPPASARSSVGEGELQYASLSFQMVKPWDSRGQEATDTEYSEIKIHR
Chain of Protein translocase subunit SecA (Escherichia coli (strain K12)) (P10408 whole entry): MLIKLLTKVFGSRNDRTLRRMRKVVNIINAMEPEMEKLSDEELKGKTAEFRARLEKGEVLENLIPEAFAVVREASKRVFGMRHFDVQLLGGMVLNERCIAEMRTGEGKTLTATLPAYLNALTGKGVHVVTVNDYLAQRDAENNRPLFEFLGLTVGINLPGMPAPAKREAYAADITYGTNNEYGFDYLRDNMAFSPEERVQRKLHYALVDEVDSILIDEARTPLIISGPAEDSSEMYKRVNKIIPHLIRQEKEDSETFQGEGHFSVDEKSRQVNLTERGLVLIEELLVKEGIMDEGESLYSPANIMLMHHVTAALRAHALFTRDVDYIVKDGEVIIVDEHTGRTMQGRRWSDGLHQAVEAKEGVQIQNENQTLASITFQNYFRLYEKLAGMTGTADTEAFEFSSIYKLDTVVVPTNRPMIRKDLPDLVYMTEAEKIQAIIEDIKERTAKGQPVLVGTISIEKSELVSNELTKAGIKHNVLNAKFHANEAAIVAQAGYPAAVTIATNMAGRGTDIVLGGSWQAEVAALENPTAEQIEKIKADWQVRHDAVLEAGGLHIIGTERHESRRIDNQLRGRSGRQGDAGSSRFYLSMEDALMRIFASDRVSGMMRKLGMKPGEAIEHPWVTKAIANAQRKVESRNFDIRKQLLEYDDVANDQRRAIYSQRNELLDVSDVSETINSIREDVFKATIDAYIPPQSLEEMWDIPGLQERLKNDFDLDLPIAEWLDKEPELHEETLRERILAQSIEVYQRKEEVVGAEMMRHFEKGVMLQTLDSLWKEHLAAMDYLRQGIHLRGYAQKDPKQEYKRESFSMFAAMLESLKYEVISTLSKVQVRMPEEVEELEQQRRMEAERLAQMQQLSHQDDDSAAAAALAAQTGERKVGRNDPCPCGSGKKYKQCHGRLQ

Row | SMILES | Percent Effect [1] [%] | Percent Effect [2] [%] | Percent Effect [3] [%] | Percent Effect [4] [%] | Percent Effect (Trypanosoma cruzi) [%] | Percent Effect [5] [%] | Percent Effect [6] [%] | Percent Effect (Homo sapiens) [%] | Percent Effect [7] [%] | Percent Effect [8] [%] | Percent Effect [9] [%]
1 | CCCn1cc(C(=O)N(C)Cc2nc(-c3ccccn3)no2)c(C)n1 | -2.06 | 5.33 | -2.74 | 4.11 | -2.43 | 4.69 | 18.8 | 17 | 6.01 | 13.6 | -5.18
2 | COCCC(=O)N1CCC2(COCc3cnc(-c4ccccc4)nc32)C1 (stereo unspecified) | -1.59 | 2.67 | 15.5 | -0.802 | -7.48 | 2.56 | 1.15 | 6.76 | -1.06 | 3.85 | -0.943
3 | CC(C)(C)c1nc(CN2CCCC2Cn2cccn2)no1 (stereo unspecified) | -1.54 | 26 | -0.88 | -2.85 | 2.81 | 6.41 | 17.7 | 18.5 | 12.6 | 26.8 | -9.21
4 | Cc1ccc(C(=O)N2CCSCC2)cc1NC(=O)NCCO | -5.08 | 2.74 | 6.7 | 18.5 | 1.39 | -1.2 | 9.68 | 15.2 | 6.25 | 11.1 | -3.9
5 | Cc1nc(N2CC[C@@H](NC(=O)c3cnccn3)[C@H](O)C2)c2ccsc2n1 | 0.273 | 8.11 | -4.4 | 15.3 | 2.7 | 3.33 | 2.41 | 46.9 | 5.82 | 19.5 | -3.51
6 | O=C(NCCCNC(=O)c1cccc(O)c1)Nc1ccc(F)cc1F | -7.43 | 18.4 | 7.05 | -5.18 | 2.24 | -3.55 | 12.9 | 3.94 | 2.13 | 15.6 | -5.87
7 | COc1nn(C)c2c1CCCN(C(=O)c1cc[nH]n1)C2 | -5.44 | -5.41 | 5.53 | 2.19 | -4.4 | -0.319 | 22.3 | -1.16 | -11.9 | -12.8 | 6.55
8 | Cn1ccc(CN2CCC(c3ccccc3)CC2)cc1=O | -7.43 | 15.6 | -2.22 | 11.1 | -0.374 | 3.92 | 8.11 | 14.7 | 8.74 | 19.5 | -7.5
9 | CCCn1nc(C2CCNCC2)n(Cc2ccccc2)c1=O | -2.26 | 13.5 | -3.97 | 17 | 7.34 | -5.71 | 10.2 | 0.924 | 5.82 | 14.6 | -1.76
10 | CC(C)NC(=O)N1CCN(S(=O)(=O)C2CC2)CC2(CC(=O)N(C)C2)C1 (stereo unspecified) | -4.24 | 10.4 | 5.32 | -0.477 | 5.23 | -5.81 | -2.79 | 12.6 | 1.06 | 6.41 | -4.42
11 | Cn1cc(C(=O)Nc2ccc3c(c2)CN(C(=O)c2ccco2)CC3)nn1 | -2.6 | 7.79 | 7.19 | 9.07 | 3.65 | -5.81 | 7.66 | 0.998 | 4.23 | 11.5 | -7.06
12 | CCN1CCN(C2CCN(Cc3ncc(C(C)(C)C)o3)CC2)C1=O | -2.95 | -7.79 | 6.42 | 7.85 | 1.47 | -1.47 | 7.2 | -13.2 | 6.67 | 7.06 | -19.1
13 | Cc1ccc(CNC(=O)Nc2cc(C(F)(F)F)c[nH]c2=O)cn1 | -3.22 | 6.94 | 7.59 | -6.47 | 0.0972 | 4.42 | 11.6 | -18.5 | 6.32 | 12.8 | -5.05
14 | Cc1cccc(-n2cc(C(=O)N3CCn4c(C)nnc4C3)nn2)c1 | -9.19 | -2.74 | 2.62 | 0.154 | -4.17 | -8.38 | 3 | 21.1 | 3.12 | 1.24 | 0.00385
15 | O=C(Cc1cccc(Cl)c1)N[C@@H]1CCNC[C@H]1O | -6.4 | 18.9 | -5.86 | 31.3 | 4.2 | 19.1 | 9.7 | 0.775 | 5.38 | 16.1 | -13.7
16 | Nc1nccc(N2CCCC(CO)(CCOc3ccccc3)C2)n1 (stereo unspecified) | -4.62 | 2.6 | -0.596 | 19 | 8.75 | -13.8 | 15.3 | 41.9 | 7.53 | 13.6 | -3.14
17 | N#Cc1ccc(C(=O)NCCCNc2ccc(C(F)(F)F)cn2)cc1 | -0.682 | 13.2 | 3.77 | -0.309 | -7.52 | -0.766 | 9.02 | 35.5 | 7.35 | 17.1 | -10.9
18 | CCCOc1ccc(CNC(=O)N2CCC(C(N)=O)C2)cc1 (stereo unspecified) | -0.765 | 22.8 | -8.41 | -9.27 | -2.36 | 2.28 | 5.82 | -21.1 | 4.43 | 13.9 | -2.35
19 | CCOc1ccc(N2CCCN=C2NC(=O)c2ccccc2C)cc1 | -3.08 | 7.79 | -2.01 | 4.38 | -0.0983 | -5.52 | 9.98 | -13.7 | 6.45 | 16.1 | 106
20 | CCn1c(C)nnc1CN(C)C1CCN(Cc2cnc(C)cn2)C1 (stereo unspecified) | -3.27 | 10.8 | -13.9 | 0.873 | -0.88 | -2.73 | 7.81 | 16.2 | 8.6 | 18.5 | -7
21 | O=C(NC1=NCCCN1c1ccc(Cl)cc1)c1cccc(Cl)c1 | -4.08 | -5.2 | 0.353 | -0.0638 | -6.39 | 1.38 | 15.1 | 3.87 | -5.38 | -8.64 | 0.69
